Laboratory results as given in PubChem BioAssay (NCI).
This is part of a sample that, as a whole, favours compounds with a hit. Of some 79,000 tested, about 15% had one in any assay. Values without a mark were called inactive. Calls of active or inactive are those of the source. No stated cut-off is given here; in the data, active means growth inhibition above about 70%; inactive means the rest.

Tests used:
[1] = NCI Yeast Anticancer Drug Screen. Data for the rad50 strain (AID 155);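 further: 0% = growth of vehicle-only cultures of the same strain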; conditions: S. cerevisiae rad50 strain growth inhibition, stronger effect = higher value
Outline: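 Compounds were tested on a yeast strain with an engineered DNA damage repair alteration; the reported value is growth inhibition normalised to vehicle treatment.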

[2] = NCI Yeast Anticancer Drug Screen. Data for the mec2-1 strain (AID 157); conditions: S. cerevisiae mec2-1 strain, stronger effect = higher value
Outline: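 Yeast mec2-1 mutant treated with compound. Readout: growth inhibition vs vehicle controls.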

[3] = NCI Yeast Anticancer Drug Screen. Data for the sgs1 mgt1 strain (AID 161);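 further: 0% = growth of cultures given vehicle only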; conditions: S. cerevisiae sgs1 mgt1 strain, stronger effect = higher value
Outline: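 Genetically altered yeast, compound exposure, growth inhibition relative to vehicle.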

[4] = NCI Yeast Anticancer Drug Screen. Data for the cln2 rad14 strain (AID 165);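 further: 0% = growth equal to vehicle treated cultures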; conditions: S. cerevisiae cln2 rad14 strain, stronger effect = higher value
Outline: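 cln2 rad14 yeast strain; compound exposure; growth inhibition read vs vehicle controls.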

[5] = NCI Yeast Anticancer Drug Screen. Data for the bub3 strain (AID 167); conditions: S. cerevisiae bub3 mutant strain, stronger effect = higher value
Outline: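 Growth of a checkpoint-deficient yeast mutant is measured after compound exposure. Values represent inhibition relative to vehicle.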

[6] = NCI Yeast Anticancer Drug Screen. Data for the mlh1 rad18 strain (AID 175); conditions: S. cerevisiae mlh1 rad18 strain growth inhibition, stronger effect = higher value
Outline: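 Yeast w/ defined DNA-repair lesions; compound exposure; growth vs vehicle controls → % inhibition.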

[7] = at 5.0 µM (retest, dose inferred, filed as 0.5)
[8] = at 50.0 µM (retest, dose inferred, filed as 5.0)

SMILES	growth inhibition [1, 7]	growth inhibition [1, 8]	growth inhibition ([1]; at 50.0 µM)	growth inhibition [2, 7]	growth inhibition [2, 8]	growth inhibition ([2]; at 50.0 µM)	growth inhibition [3, 7]	growth inhibition [3, 8]	growth inhibition ([3]; at 50.0 µM)	growth inhibition [4, 7]	growth inhibition [4, 8]	growth inhibition ([4]; at 50.0 µM)	growth inhibition [5, 7]	growth inhibition [5, 8]	growth inhibition ([5]; at 50.0 µM)	growth inhibition [6, 7]	growth inhibition [6, 8]	growth inhibition ([6]; at 50.0 µM)
O=[N+]([O-])OC1CCCC(O[N+](=O)[O-])c2c1n([O-])c1ccccc1[n+]2=O (configuration not stated)	53%	91% (active)	89.3% (active)	40%	86% (active)	21.2%	58%	94% (active)	82.5% (active)	39%	84% (active)	47.1%	19%	73% (active)	17.5%	53%	94% (active)	84% (active)
CCC1(c2ccc(N3C(=O)c4ccccc4C3=O)cc2)CCC(=O)NC1=O (configuration not stated)	1%	-3%	-5.4%	-36%	-24%	-13.2%	-20%	5%	86.3% (active)	-17%	3%	9.4%	-17%	-19%	-8.6%	-27%	-25%	5.4%
O=C1C=CC2=Nc3ccccc3CCC2=C1	-151%	95% (active)	90% (active)	-57%	95% (active)	99% (active)	-63%	95% (active)	87.7% (active)	-52%	86% (active)	88.9% (active)	-67%	97% (active)	98.8% (active)	-115%	97% (active)	95.1% (active)
CNC(=O)N1N[C@H](c2ccccc2)[C@@H]1c1ccccc1	25%	69%	30.6%	15%	50%	35%	21%	63%	47.4%	20%	32%	36.9%	29%	72% (active)	46.9%	23%	60%	-14.1%
O=C1c2ccc3ccccc3c2CN2C(=O)CCC12 (configuration not stated)	4%	83% (active)	25.2%	-11%	16%	-6.6%	-5%	28%	21.7%	7%	66%	-4.3%	-5%	39%	6.2%	4%	43%	23.5%
CN(C)c1ccc(C2C=C(c3ccccc3)Oc3ccccc32)cc1 (configuration not stated)	97% (active)	96% (active)	96.7% (active)	94% (active)	96% (active)	97% (active)	97% (active)	97% (active)	96.9% (active)	92% (active)	94% (active)	95.8% (active)	93% (active)	97% (active)	95.8% (active)	95% (active)	96% (active)	96.8% (active)
O=C1C=C(Br)C(=O)C(Br)=C1	25%	99% (active)	93.8% (active)	21%	99% (active)	99.6% (active)	13%	98% (active)	99.3% (active)	28%	86% (active)	25.7%	31%	99% (active)	94.2% (active)	40%	99% (active)	97.5% (active)
CC(=O)c1ccc(Br)cc1NC1=CC(=O)c2ncccc2C1=O	95% (active)	95% (active)	86.7% (active)	88% (active)	94% (active)	91.2% (active)	81% (active)	96% (active)	88.8% (active)	77% (active)	90% (active)	88.3% (active)	83% (active)	95% (active)	89.7% (active)	87% (active)	95% (active)	87.3% (active)
Oc1ccccc1C(c1ccccc1O)C(Cl)(Cl)Cl	94% (active)	96% (active)	95.7% (active)	96% (active)	97% (active)	98.5% (active)	94% (active)	96% (active)	97.3% (active)	97% (active)	96% (active)	95% (active)	84% (active)	96% (active)	98.2% (active)	91% (active)	96% (active)	98% (active)
CNC(=O)N/N=C/c1ccc([N+](=O)[O-])o1	12%	40%	65.2%	4%	22%	38.6%	7%	29%	70.3% (active)	9%	15%	11.8%	10%	38%	34%	12%	48%	71.5% (active)
O=C(/C=C\c1cc(Br)ccc1O)/C=C/c1cc(Br)ccc1O	58%	90% (active)	76.8% (active)	95% (active)	91% (active)	75.8% (active)	80% (active)	91% (active)	73.3% (active)	36%	88% (active)	36.4%	95% (active)	91% (active)	89% (active)	48%	86% (active)	75% (active)
CSc1ccc2c(c1)S[S@@](=O)N2	-5%	55%	35.9%	-11%	61%	1.45%	9%	34%	56.6%	-16%	33%	18.3%	5%	96% (active)	51.4%	-3%	38%	62.5%
C[n+]1c(-c2ccc(/C=C/C=N\NC(=O)c3ccc(C(=O)N/N=C\C=C\c4ccc(-c5cn6ccccc6[n+]5C)cc4)cc3)cc2)cn2ccccc21	18%	98% (active)	96.1% (active)	5%	97% (active)	96.8% (active)	16%	98% (active)	96.8% (active)	22%	97% (active)	96.3% (active)	36%	97% (active)	95.5% (active)	21%	97% (active)	96.8% (active)
CN(C=O)c1ccc2c(c1)Cc1ccccc1-2	14%	80% (active)	47.7%	4%	22%	24.8%	27%	82% (active)	44.9%	2%	40%	58.8%	15%	55%	22.2%	13%	74% (active)	82% (active)
COc1ccc([C@H]2c3cc4c(cc3OC(O)(CO)[C@H]2C(=O)O)OCO4)c(OC)c1 (some centres not stated) (tested in a mixture with another compound)	9%	63%	57%	15%	48%	48.4%	0%	44%	44.1%	0%	35%	28%	-5%	76% (active)	54.5%	6%	86% (active)	80.5% (active)
CN(C)C1CCC(N=Nc2cc([N+](=O)[O-])ccc2C(=O)O)CC1 (configuration not stated)	-7%	55%	86.2% (active)	7%	23%	56.7%	-2%	49%	83.6% (active)	1%	18%	15.6%	7%	87% (active)	94.3% (active)	-1%	61%	84.9% (active)
COc1cc2c(c(OC)c1OC)-c1ccc(SC)c(=O)cc1[C@@H](NC1OC(COC(C)=O)C(OC(C)=O)C(OC(C)=O)C1OC(C)=O)CC2 (some centres not stated)	0%	-3%	-1.6%	-1%	-3%	2.55%	1%	5%	9.45%	3%	-14%	74.2% (active)	0%	-7%	0.9%	0%	-3%	7.15%
Cc1c2c(c(O)c3c(O)cccc13)C(=O)C1(O)C(=O)C(C(N)=O)C(O)C(N(C)C)C1C2 (configuration not stated)	27%	99% (active)	65.7%	82% (active)	100% (active)	99.2% (active)	-90%	100% (active)	58%	66%	99% (active)	98.7% (active)	61%	99% (active)	98.6% (active)	70% (active)	99% (active)	99.1% (active)
CCCCCCCCCCCCCC(=O)OCC[N+](C)(C)C	26%	98% (active)	90.2% (active)	27%	99% (active)	92.5% (active)	41%	99% (active)	92.9% (active)	32%	98% (active)	88.8% (active)	40%	99% (active)	91.5% (active)	34%	98% (active)	90.5% (active)
